Test results as given in PubChem BioAssay (NCI).
This is part of a sample that, as a whole, favours compounds with a hit. Of some 83,000 tested, about 20% had one in any assay.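 Step 1: grow cells in 96-well plates. Step 2: add test compound at a single concentration. Step 3: incubate 48 h. Step 4: record percent growth.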 Values without a mark were called inactive. Activity calls are given as the source filed them. The calls were made as follows: active = growth percent below 10; inactive = the rest.

tested on: SK-OV-3 ovarian; assay: NCI-60 one-dose screen, 48 h (100 = growth as untreated, 0 = no growth, -100 = all killed); conditions: 10 µM unless noted

SMILES	growth
CCOC(=O)c1ccccc1OC(=O)NNc1ccccc1	93.7%
CC(=O)n1c2ccccc2c2ccccc21	122%
CSc1ccc2c(c1)N(CCC1CCCCN1C)c1ccccc1S2 (configuration not stated)	81%
O=C(/C=C/c1cc2ccccc2[nH]c1=O)c1ccc(O)cc1	39.8%
COc1ccc(-c2c(-c3cc(OC)c(OC)c(OC)c3)noc2N)cc1	20.6%
Clc1ccc(-c2nc(-c3cccs3)no2)c(Cl)c1	93.9%
CC(C)C/C(=N\NC(=O)c1ccncc1)c1cc(Cl)ccc1O	24.5%
COc1ccc(/C=N/NC(=O)c2ccc(S(C)(=O)=O)cc2)cc1OC	102%
CO[C@H]1/C=C/O[C@@]2(C)Oc3c(C)c(O)c4c(O)c(c(/C=N/N5CCN(C)CC5)c(O)c4c3C2=O)NC(=O)/C(C)=C\C=C\C(C)[C@H](O)[C@@H](C)[C@@H](O)[C@@H](C)[C@@H](OC(C)=O)[C@@H]1C (some centres not stated)	113%
COc1cc(/C=C/C(=O)c2ccc(F)cc2)ccc1OCCCCCOc1cc2c(cc1OC)C(=O)N1CCCC1C=N2 (configuration not stated)	-4.32% (active)
CCCCOc1ccc(C(C)(C)c2ccc(OCCCC)cc2)cc1	94.6%
CCCCCCCC/C=C/CCCCCCCC1=NC(C)(C)CN1CCO	78.6%
COc1cc(/C=C2\COc3ccc(O)c(O)c3C2=O)cc(OC)c1	38.2%
CCCCCCCC/C=C/CCCCCCCC1=NC(C)(C)CN1CC(C)O (configuration not stated)	88.5%
O=C1N(C2CCCCC2)C(=O)N1C1CCCCC1	71.8%
CC12CCC3C(CCC4CC(=O)/C(=C\O)CC43C)C1CCC(=O)O2 (configuration not stated)	128%
Nc1ccccc1-c1ccc([N+](=O)[O-])cc1	90.6%
CC(C)COCC(CN(Cc1ccccc1)c1ccccc1)N1CCCC1 (configuration not stated)	74.9%
O=C(Cc1ccccn1)C(F)(F)C(F)(F)C(F)(F)F	109%

SMILES	growth
CC1=C(C(=O)Nc2ccccc2)C(c2ccc3c(c2)OCCO3)NC(=O)N1 (configuration not stated)	101%
O=C(/C=C/c1ccccc1)CC(c1ccccc1)N1CCOCC1 (configuration not stated)	98.4%
COc1cccc(/C=C2\COc3ccc(O)c(O)c3C2=O)c1OC	54.8%
Cc1cc(CC(=O)O)n(C)c1C(=O)c1ccc(Cl)cc1	119%
CCOc1cc(C(C)(C)C)ccc1C1=N[C@H](c2ccc(Cl)cc2)[C@H](c2ccc(Cl)cc2)N1C(=O)N1CCN(CC#Cc2cccc3c2CN([C@@H]2CCC(=O)NC2=O)C3=O)CC1	62.4%
CCCCCCCCCCCCCCCCCC1=NC(C)(C)CN1CCO	-36.2% (active)
COc1ccc(OC)c(/C=C/c2nc(=S)n(-c3ccc(Cl)cc3)[nH]2)c1	73.5%
Clc1ccccc1[C@@H]1C[C@@H]2Cc3cc(Br)c4ccccc4c3N1O2	38.5%
CCCCC(C#N)C(N)=O (configuration not stated)	98.1%
Cc1cccc(Cl)c1NC(=O)c1ccc2nc(NC(=O)NC3CC(C)(C)NC(C)(C)C3)sc2c1	76.3%
Cc1c(C(N)=O)sc2c1C(=O)N(Cc1ccccc1)C1=NN=C(c3ccc(Cl)cc3)CN12	58.5%
ClC1=C(Cl)C(=C2C(Cl)=C(Cl)C(Cl)=C2Cl)C(Cl)=C1Cl	91.6%
Clc1ccc(-n2cnc3c(Cl)ncnc32)cc1Cl	99.8%
OC(c1cc(C(F)(F)F)nc2c(C(F)(F)F)cccc12)C1CCCCN1 (configuration not stated)	78.7%
CC[C@]1(O)CC2CN(CCc3c([nH]c4ccccc34)[C@@](C(=O)OC)(c3cc4c(cc3OC)N(C)[C@H]3[C@@](O)(C(=O)OC)[C@H](OC(C)=O)[C@]5(CC)C=CCN6CC[C@]43[C@@H]65)C2)C1 (some centres not stated)	6.74% (active)
CC1CC(C)/C(=N/NC(N)=O)C(C(O)CC2CCC(=O)NC2=O)C1 (configuration not stated)	49.2%
CN1C(=O)/C(=C/c2nc(-c3cccc(F)c3)n3ccccc23)c2ccccc21	66.6%
O=C1OCCCCCCCCCC#Cc2ccccc21	97.3%
